The nature of assay [1]: antimalarial activity against Dd2 strain (AID 2302;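 active = growth inhibition above 50% at the single 2 µM test dose, taken to imply half-maximal potency below 2 µM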;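 also: 0% = DMSO untreated growth and 100% = chloroquine plus artemisinin killed control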). The settings on record: P. falciparum Dd2 in RBCs, LDH growth readout, 72 h; at 2 µM; active compounds read high.
Assay [2] can be described thus: human hepatoma cell viability loss – ATP luminescence, cytotoxicity control for P. falciparum antimalarial project, primary screen (AID 2303;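 active = inhibition above 50%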;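 also: 0% = DMSO wells and 100% = digitonin-killed cells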). The conditions noted are these: HepG2 viability, 24-48 h, at 10 µM, active compounds read high.
Assay [3] has as its target L-lactate dehydrogenase (Plasmodium falciparum (isolate CDC / Honduras)) (UniProt Q27743). In words: PfLDH activity inhibition – cell lysate, 3D7 strain, counter-screen for P. falciparum growth inhibition project (AID 2304).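 Also: 0% = vehicle and 100% = reference inhibitor.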 The settings on record: P. falciparum 3D7 crude extract, LDH APAD/NBT absorbance; at 2 µM; active compounds read high.
Assay [4] is described as follows: inhibition of 3D7 malaria parasite growth – strain 3D7 (AID 2306).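 Also: 0% = DMSO wells and 100% = chloroquine plus artemisinin control wells.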 The settings on record: P. falciparum 3D7 erythrocytic growth, LDH absorbance, 72 h; at 2 µM; active compounds read high.
Assay [5] deals with Plasmodium falciparum protein kinase 6 (PK6, PF3D7_1337100) (UniProt Q8IDW1). In words: PfPK6 kinase inhibitors, biochemical, TCAMS library (AID 1159586). The settings on record: recombinant PfPK6, Kinase-Glo ATP depletion luminescence.
The target of assay [6] is Protein kinase 7 (PK7), Plasmodium falciparum 3D7 (PF3D7_0213400) (UniProt Q7YTF7). In words: inhibition of Plasmodium PK7 catalytic activity – biochemical, TCAMS antimalarial set, Kinase-Glo luminescence (AID 1159587). The conditions noted are these: recombinant PfPK7, Kinase-Glo ATP depletion luminescence.
For assay [7], the target named is Calcium-dependent protein kinase 4 (Plasmodium falciparum (isolate 3D7)) (UniProt Q8IBS5). In words: PfCDPK4 kinase inhibitors, biochemical, TCAMS library (AID 1159588; cut-off not given, nearly all actives have IC50 up to about 0.91 µM). The settings on record: recombinant PfCDPK4, Kinase-Glo ATP depletion luminescence.

Values without a mark were called inactive. For some assays here: Entries with a potency or affinity are not part of this list. Activity calls are given as the source filed them. Unless noted, no rule for the calls is given here.

From PubChem BioAssay come the findings set out here.

Protein kinase 7 (PK7), Plasmodium falciparum 3D7 (PF3D7_0213400), sequence (Q7YTF7 1-343): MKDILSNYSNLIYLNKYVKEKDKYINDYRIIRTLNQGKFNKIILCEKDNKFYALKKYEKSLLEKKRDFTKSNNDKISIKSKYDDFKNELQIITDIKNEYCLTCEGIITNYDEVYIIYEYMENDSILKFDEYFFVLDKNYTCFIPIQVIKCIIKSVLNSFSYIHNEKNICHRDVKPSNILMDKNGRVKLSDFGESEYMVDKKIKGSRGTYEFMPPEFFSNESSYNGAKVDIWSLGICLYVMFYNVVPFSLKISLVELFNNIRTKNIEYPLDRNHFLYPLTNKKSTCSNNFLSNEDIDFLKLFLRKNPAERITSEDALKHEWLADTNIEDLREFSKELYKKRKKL
L-lactate dehydrogenase (Plasmodium falciparum (isolate CDC / Honduras)), sequence (Q27743 whole entry, looked up): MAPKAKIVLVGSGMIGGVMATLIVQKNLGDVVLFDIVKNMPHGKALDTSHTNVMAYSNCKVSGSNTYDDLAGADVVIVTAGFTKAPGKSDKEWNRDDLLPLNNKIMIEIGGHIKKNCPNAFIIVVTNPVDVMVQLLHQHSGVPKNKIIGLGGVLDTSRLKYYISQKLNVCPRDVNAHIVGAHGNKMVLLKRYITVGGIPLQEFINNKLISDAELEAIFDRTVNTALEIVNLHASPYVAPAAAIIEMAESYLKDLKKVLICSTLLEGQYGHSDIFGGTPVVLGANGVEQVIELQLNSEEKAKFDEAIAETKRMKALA
Plasmodium falciparum protein kinase 6 (PK6, PF3D7_1337100), sequence (Q8IDW1 1-305): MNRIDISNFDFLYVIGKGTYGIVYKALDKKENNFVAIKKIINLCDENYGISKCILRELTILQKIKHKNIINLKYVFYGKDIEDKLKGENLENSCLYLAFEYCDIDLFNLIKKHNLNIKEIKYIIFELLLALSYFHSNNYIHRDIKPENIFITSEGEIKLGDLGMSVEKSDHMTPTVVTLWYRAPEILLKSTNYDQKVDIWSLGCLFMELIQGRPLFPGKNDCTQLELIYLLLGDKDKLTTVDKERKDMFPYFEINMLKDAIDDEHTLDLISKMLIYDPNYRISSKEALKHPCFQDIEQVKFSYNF
Calcium-dependent protein kinase 4 (Plasmodium falciparum (isolate 3D7)), sequence (Q8IBS5 whole entry, looked up): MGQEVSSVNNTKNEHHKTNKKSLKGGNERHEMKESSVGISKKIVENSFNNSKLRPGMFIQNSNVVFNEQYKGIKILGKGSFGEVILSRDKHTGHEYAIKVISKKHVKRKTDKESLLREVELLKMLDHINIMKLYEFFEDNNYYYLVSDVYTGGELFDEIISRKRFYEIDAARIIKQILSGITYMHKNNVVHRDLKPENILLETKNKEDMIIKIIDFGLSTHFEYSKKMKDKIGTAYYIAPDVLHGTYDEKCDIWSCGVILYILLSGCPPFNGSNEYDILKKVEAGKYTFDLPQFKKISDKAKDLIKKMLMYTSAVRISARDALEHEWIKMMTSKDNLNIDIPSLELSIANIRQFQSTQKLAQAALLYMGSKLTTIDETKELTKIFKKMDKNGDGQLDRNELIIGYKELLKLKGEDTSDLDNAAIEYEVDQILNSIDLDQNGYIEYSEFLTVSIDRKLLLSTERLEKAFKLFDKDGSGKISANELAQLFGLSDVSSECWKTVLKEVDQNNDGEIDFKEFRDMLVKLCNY

Regarding `CCn1c(-c2nonc2N)nc2c(-c3cccc(NC(=O)Nc4ccc5c(c4)CCC5)c3)ncc(OCCCN)c21`, the growth inhibition in assay [1] was 94% (active); in assay [4] it was 99% (active). For the same molecule, the results for the inhibition in assay [2] and in assay [3] were 26% and -2%, respectively. In addition, the result in assay [5] and in assay [6] was inactive.

For the molecule `COc1cc(Nc2nccc(-c3c(-c4cccc(NC(=O)c5c(F)cccc5F)c4)nn4ccccc34)n2)cc(OC)c1OC`, the growth inhibition in assay [1] and in assay [4] was 98% (active) throughout. The inhibition in assay [2] was 74% (active); in assay [3] it was 4%. Besides, the result in assay [5] and in assay [6] was inactive.

For the molecule `CN(C)Cc1ccc(-c2ccc3c(Nc4ccc(Oc5ccccn5)cc4)ccnc3c2)o1`, the growth inhibition in assay [1] is 100% (active); in assay [4], 101% (active). The inhibition in assay [2] was 18%; in assay [3], 1%. Further, the outcome in assay [5], in assay [6] and in assay [7] was inactive.

With `Oc1cccc(Nc2ccnc3cc(-c4ccncc4)ccc23)c1`, the growth inhibition is 99% (active) in assay [1] and 101% (active) in assay [4]. Further, the figures for the inhibition in assay [2] and in assay [3] were 8% and 1%, respectively. Further, the outcome in assay [5], in assay [6] and in assay [7] was inactive.

For the molecule `O=C(NC1CC1)c1ccc(Nc2nccc(-c3c(-c4cccc(NC(=O)c5c(F)cccc5F)c4)nn4ccccc34)n2)cc1`, the growth inhibition in assay [1] is 96% (active); in assay [4], 94% (active). Besides, the inhibition was 84% (active) in assay [2] and -1% in assay [3]. Also, the outcome in assay [5], in assay [6] and in assay [7] was inactive.

For `CCn1c(-c2nonc2N)nc2c(-c3ccccc3)ncc(OCCCNCCCN3CCOCC3)c21`, the growth inhibition in assay [1] is 91% (active); in assay [4] it was 100% (active). Besides, the results for the inhibition in assay [2] and in assay [3] were 28% and -7%, respectively. Further, the outcome in assay [5] and in assay [6] was inactive.

`O=C(NCC(c1ccc(C(F)(F)F)cc1)N1CCCC1)c1cc(-c2ccncc2)c(-c2cccc(O)c2)o1` (stereo unspecified): the growth inhibition in assay [1] was 53% (active); in assay [4], 95% (active). For the same molecule, the inhibition in assay [2] was 9%; in assay [3], 0%. Also, the outcome in assay [5] and in assay [6] was inactive.

As for `NCC1(c2nc(-c3ccc(Cl)c(O)c3)c(-c3ccncc3)[nH]2)CCCCC1`, the growth inhibition in assay [1] and in assay [4] was 98% (active) throughout. Also, the inhibition in assay [2] was 48%; in assay [3], -2%. Also, the result in assay [5], in assay [6] and in assay [7] was inactive.

For `O=C(Nc1cccc(-c2nn3ccccc3c2-c2ccnc(Nc3cccc(-c4cnco4)c3)n2)c1)C1CCCCC1`, the growth inhibition was 99% (active) in assay [1] and 95% (active) in assay [4]. For the same molecule, the inhibition is 71% (active) in assay [2] and -4% in assay [3]. For the same molecule, the outcome in assay [5] and in assay [6] was inactive.

In the case of `CC(C)(CNC(=O)C1CCN(Cc2ccoc2)CC1)c1nc(-c2ccc(Cl)c(O)c2)c(-c2ccncc2)[nH]1`, the growth inhibition was 66% (active) in assay [1] and 93% (active) in assay [4]. Further, the figures for the inhibition in assay [2] and in assay [3] were -12% and -2%, respectively. Moreover, the result in assay [5], in assay [6] and in assay [7] was inactive.

For the molecule `O=C(Nc1cccc(-c2nn3ncccc3c2-c2ccnc(Nc3cccc(-c4cnco4)c3)n2)c1)c1c(F)cccc1F`, the growth inhibition is 98% (active) in assay [1] and 97% (active) in assay [4]. In addition, the figures for the inhibition in assay [2] and in assay [3] were 96% (active) and 2%, respectively. Further, the result in assay [5] and in assay [6] was inactive.

For the molecule `Nc1ncc(-c2cn[nH]c2)cc1-c1nc2ncc(Cl)cc2[nH]1`, the results for the growth inhibition in assay [1] and in assay [4] were 70% (active) and 100% (active), respectively. For the same molecule, the inhibition in assay [2] is 40%; in assay [3] it was 1%. In addition, the result in assay [5], in assay [6] and in assay [7] was inactive.

On to `O=C(NCCN1CCCCC1)c1cccc(Nc2nccc(Nc3ccc(Oc4ccccc4)cc3)n2)c1`, for which the values for the growth inhibition in assay [1] and in assay [4] were 86% (active) and 99% (active), respectively. Further, the inhibition in assay [2] was 50% (active); in assay [3], -2%. The outcome in assay [5], in assay [6] and in assay [7] was inactive.

In the case of `Fc1cc(Cl)ccc1Nc1ccnc2cc(-c3ccc(CNCCN4CCOCC4)o3)ccc12`, the values for the growth inhibition in assay [1] and in assay [4] were 100% (active) and 101% (active), respectively. Also, the inhibition was 13% in assay [2] and -2% in assay [3]. For the same molecule, the result in assay [5], in assay [6] and in assay [7] was inactive.

Consider `CCn1c(-c2nonc2N)nc2c(-c3cccc(NC(=O)Nc4ccccc4Cl)c3)ncc(OCCCN)c21`, for which the growth inhibition is 74% (active) in assay [1] and 99% (active) in assay [4]. Also, the inhibition in assay [2] was 2%; in assay [3] it was -4%. The outcome in assay [5] and in assay [6] was inactive.

Consider `COc1cccc(CNCC(C)(C)c2nc(-c3ccc(Cl)c(O)c3)c(-c3ccncc3)[nH]2)c1`, for which the growth inhibition is 98% (active) in assay [1] and 101% (active) in assay [4]. Further, the inhibition in assay [2] is 74% (active); in assay [3], -9%. In addition, the result in assay [5], in assay [6] and in assay [7] was inactive.

As for `c1ccc(Oc2ccc(Nc3ccnc(Nc4ccc5cn[nH]c5c4)n3)cc2)cc1`, the growth inhibition in assay [1] was 33%; in assay [4], 94% (active). In addition, the inhibition in assay [2] is 6%; in assay [3], -7%. Further, the result in assay [5], in assay [6] and in assay [7] was inactive.

As to `CS(=O)(=O)Nc1cccc(-c2cnc3[nH]cc(-c4cccc(CN)c4)c3c2)c1`, the growth inhibition in assay [1] was 82% (active); in assay [4] it was 96% (active). The inhibition in assay [2] is 25%; in assay [3], -2%. For the same molecule, the outcome in assay [5], in assay [6] and in assay [7] was inactive.

`Cc1ccc(Nc2nc3cc(N(C)c4ccnc(Nc5cccc(CCS(C)(=O)=O)c5)n4)ccc3n2C)cc1`: the growth inhibition was 73% (active) in assay [1] and 99% (active) in assay [4]. Also, the figures for the inhibition in assay [2] and in assay [3] were 78% (active) and 4%, respectively. In addition, the result in assay [5], in assay [6] and in assay [7] was inactive.

As to `CN(C)CCN(C)Cc1ccc(-c2ccc3c(Nc4ccc(Oc5ccccc5)cc4)ccnc3c2)o1`, the growth inhibition in assay [1] and in assay [4] was 100% (active) each time. Moreover, the results for the inhibition in assay [2] and in assay [3] were 5% and -4%, respectively. For the same molecule, the outcome in assay [5], in assay [6] and in assay [7] was inactive.

Consider `Cc1cc(F)ccc1-c1nc(Nc2ccncc2)c2ccn(C)c2n1`, for which the growth inhibition in assay [1] is 8%; in assay [4], 89% (active). The inhibition in assay [2] was 9%; in assay [3], 5%. The outcome in assay [5], in assay [6] and in assay [7] was inactive.

`Cc1csc(-c2ncc(OC[C@@H](N)Cc3ccccc3)cc2-c2ccc3n[nH]c(C)c3c2)c1`: the growth inhibition is 35% in assay [1] and 98% (active) in assay [4]. For the same molecule, the inhibition in assay [2] is 48%; in assay [3], 4%. Further, the result in assay [5] and in assay [6] was inactive.
